From PubChem BioAssay AID720551 (National Center for Advancing Translational Sciences (NCATS), 2013)
In all, about 340,000 compounds went through this assay and about 1,300 (0.38%) were called active. What follows is part of a selection rich in actives, with near analogues and random picks from the rest. Values without a mark were called inactive.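 Rule for the calls: active = maximum activity change below -70%; inconclusive = maximum activity change between -70% and -50%; inactive = maximum activity change above -50%.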

These compounds were tested against Voltage-gated inwardly rectifying potassium channel KCNH2 (Homo sapiens) (UniProt Q12809) (assay: qHTS for Inhibitors of KCHN2 3.1: Wildtype qHTS). Conditions: U2OS, BacMam KCNH2, thallium flux FluxOr; at 1.84 µM; hits give low values.
Chain of Voltage-gated inwardly rectifying potassium channel KCNH2 (Homo sapiens) (Q12809 whole entry, looked up, canonical isoform): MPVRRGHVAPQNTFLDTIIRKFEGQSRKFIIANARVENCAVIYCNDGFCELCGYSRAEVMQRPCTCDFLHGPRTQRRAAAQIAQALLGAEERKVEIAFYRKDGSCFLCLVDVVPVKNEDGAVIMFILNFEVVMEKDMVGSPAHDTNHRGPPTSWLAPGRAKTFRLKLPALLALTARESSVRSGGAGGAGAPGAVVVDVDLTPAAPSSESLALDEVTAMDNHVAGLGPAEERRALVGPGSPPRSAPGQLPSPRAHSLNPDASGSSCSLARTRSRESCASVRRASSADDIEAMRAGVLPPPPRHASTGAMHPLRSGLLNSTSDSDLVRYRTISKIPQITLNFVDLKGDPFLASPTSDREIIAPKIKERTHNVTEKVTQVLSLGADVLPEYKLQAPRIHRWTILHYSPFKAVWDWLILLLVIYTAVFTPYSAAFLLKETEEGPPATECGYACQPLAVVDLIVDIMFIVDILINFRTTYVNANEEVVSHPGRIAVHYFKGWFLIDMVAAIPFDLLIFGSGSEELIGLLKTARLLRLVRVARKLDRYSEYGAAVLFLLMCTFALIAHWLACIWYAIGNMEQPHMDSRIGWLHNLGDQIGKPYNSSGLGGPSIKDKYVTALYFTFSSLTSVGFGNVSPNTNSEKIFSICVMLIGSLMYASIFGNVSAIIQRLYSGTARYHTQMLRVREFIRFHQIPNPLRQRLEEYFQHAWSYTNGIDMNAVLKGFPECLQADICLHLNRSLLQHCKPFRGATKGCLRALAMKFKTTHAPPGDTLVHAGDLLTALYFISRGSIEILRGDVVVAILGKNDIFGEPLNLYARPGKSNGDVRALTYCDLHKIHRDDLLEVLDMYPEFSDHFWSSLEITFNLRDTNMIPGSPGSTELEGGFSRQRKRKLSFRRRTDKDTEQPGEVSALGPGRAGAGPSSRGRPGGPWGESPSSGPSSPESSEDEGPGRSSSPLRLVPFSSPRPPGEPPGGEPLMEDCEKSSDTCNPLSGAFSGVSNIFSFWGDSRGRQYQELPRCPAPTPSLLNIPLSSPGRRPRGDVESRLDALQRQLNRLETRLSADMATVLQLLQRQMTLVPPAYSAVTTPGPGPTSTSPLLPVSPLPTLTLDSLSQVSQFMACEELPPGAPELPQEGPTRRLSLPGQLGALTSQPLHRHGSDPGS
From the text: Many antipsychotic drugs that inhibit the neurotransmitter dopamine also bind to hERG1 channel which might help explain their antipsychotic activity but also produces cardiac side effects. The discovery of the novel KCNH2 3.1 isoform offers a potential new target for the development of antipsychotic drugs without cardiac side effects. This proposal will use a high throughput thallium flux assay developed for KCNH2 to screen compounds that modulate the activity of KCNH2 3.1. The wild type KCNH2 channel will also be screened in parallel to help define the selective modulators of this KCNH2 3.1 potassium channel. The resulting compounds will be validated in electrophysiology experiments. The availability of animal models will allow future testing in vivo for effects on memory and other aspects of animal physiology linked with psychosis. NIH Chemical Genomics Center [NCGC] NIH Molecular Libraries Probe Centers Network [MLPCN] MLPCN Grant: MH096539 Assay Submitter (PI): James Barrow, Johns Hopkins University, Lieber Institute for Brain Development
U2OS cells were resuspended in cell media containing 10% fetal calf serum (FCS) at a concentration of 2 million cells / mL. The solution was treated with the Wild-type virus at 2.03 x 10^8 / mL and allowed to incubate at room temperature in the dark. After 4 hours of incubation, DMEM + 10% fetal bovine serum (FBS) was added to the cell solution. Three microliter was then dispensed into a 1536 tissue culture treated black assay plates which were incubated overnight at 37 C. Two microliter of loading buffer (HBSS + HEPES + Red40 dye quencher + FluxOr dye) was added and the assay plates were incubated for 45 min at room temperature in the dark. […] A stimulation buffer was added to the plate and the second kinetic read (2 min) was obtained. The rate constant was calculated from the kinetic reads and normalized to the positive and negative DMSO controls.
% is set by controls: 0 for no effect and ±100 for the full control effect.

SMILES | activity change
COc1ccc(C(=O)Nc2sc(C)c(C)c2CN2CCOCC2)cc1 | -3.94%
O=C(COc1ccc(Cl)cc1Cl)N/N=C/c1ccccn1 | -7.76%
O=C(CCN1C(=O)c2ccccc2C1=O)Nc1cccc(F)c1 | 5.88%
C[C@@H]1CN([C@H](C)CO)C(=O)CCCn2cc(nn2)CO[C@H]1CN(C)S(C)(=O)=O | -23.5%
CC(OC(=O)c1cccnc1Cl)C(=O)NC1CCCCC1 (stereo unspecified) | 10.4%
O=C(COC(=O)Cc1ccc(Cl)cc1Cl)NCc1ccco1 | 5.01%
Cc1ccc(S(=O)(=O)N2C[C@H]3C(=O)C[C@@H](c4cccc5ccccc45)N(S(=O)(=O)c4ccc(C)cc4)[C@H]3C[C@H]2c2ccc(Cl)cc2)cc1 | 5.59%
O=C(CCc1ccccc1Cl)Nc1ccc(S(=O)(=O)Nc2nccs2)cc1 | -79.2% (active)
COc1ccc(NC(=O)N2CCCC2C(=O)NCc2ccccc2Cl)cc1 (stereo unspecified) | -3.26%
CCCCN1C(=O)C(CC(=O)NCc2cccs2)CC(C(=O)N2CCOCC2)=C1C (stereo unspecified) | -2.88%
O=C(CCCN1C(=O)C(c2ccccc2)Oc2cccnc21)Nc1ccccc1Br (stereo unspecified) | -7.82%
CC(=O)Nc1ccc(SCC(=O)NC(=O)c2ccc(Cl)cc2)cc1 | 1.87%
CCN(CC)C(=O)C1=C(C)N(Cc2ccc(C(C)(C)C)cc2)C(=O)C(CC(=O)NCc2cccc3ccccc23)C1 (stereo unspecified) | -4.42%
C[C@H](CO)N1C[C@H](C)[C@@H](CN(C)S(=O)(=O)c2ccc(Oc3ccccc3)cc2)OCc2cn(nn2)CCCC1=O | 10.5%
CCOC(=O)CNC(=O)CN1C(=O)CCSc2ccccc21 | 10.6%
C[C@H](CO)N1C[C@H](C)[C@@H](CN(C)C(=O)c2cnccn2)Oc2ncc(Br)cc2C1=O | -7.83%
Cc1cn([C@H]2C[C@H](O)[C@@H](CNC(=O)[C@H](N)Cc3cccnc3)O2)c(=O)[nH]c1=O | -1.56%
C[C@H]1CN([C@@H](C)CO)S(=O)(=O)c2ccc(Br)cc2O[C@H]1CN(C)C(=O)c1cnccn1 | 2.27%
Cc1nc2nc[nH]n2c(=O)c1C/C=C/c1ccccc1 | 1.17%
Cc1cc2ccccn2c1C(=O)c1cccc(F)c1 | -0.532%
CCN1CCCC1CNc1ncnc2c1[nH]c1ccc(F)cc12 (stereo unspecified) | -81.9% (active)
CCc1cc(C(=O)c2ccc(OC)cc2)c(NC(=O)CN2CCN(C)CC2)s1 | -79.3% (active)
COc1cc2[nH]c(=O)n(Cc3ccc(C(=O)NC4CCN(Cc5ccccc5)CC4)cc3)c(=O)c2cc1OC | -9.69%

SMILES | activity change
Cc1ccc([C@H]2N[C@]3(CCCN(CC4CCCCC4)C3=O)[C@H]3C(=O)N(Cc4ccccc4)C(=O)[C@@H]23)cc1 | 2.25%
O=C(Nc1ccc(Br)cc1)C1CCC(=O)N1Cc1ccccc1Cl (stereo unspecified) | -94.2% (active)
Cc1ccc(S(=O)(=O)NCCN2CCOCC2)cc1C | -76.1% (active)
O=C(CN1CCN(C/C=C/c2ccccc2)CC1)Nc1ccc(F)cc1F | -155% (active)
Cc1ccc(NC(=O)CSc2nnc(-c3cnccn3)n2Cc2ccco2)cc1C | 8.19%
O=C(CN1C(=O)NC2(CCc3ccccc32)C1=O)NC1CCCCC1 (stereo unspecified) | 12.5%
O=C(Oc1ccc(-c2nc(-c3ccccn3)no2)cc1)c1ccccc1 | -11.6%
O=C(C1CCCO1)N1CCN(C(=O)C23CC4CC(CC(C4)C2)C3)CC1 (stereo unspecified) | -8.69%
O=C(O)c1ccccc1Cc1ccc(F)c2ccccc12 | 3.97%
COc1ccc(NC(=O)CSc2nnnn2-c2cccc(OC)c2)cc1 | 52.5%
Cc1cc(NC(=O)[C@H](C)NC(=O)c2ccco2)ccc1Br | -4.82%
COC(=O)C(Cc1c[nH]c2ccccc12)NC(=O)CCNC(=O)c1ccco1 (stereo unspecified) | 0.0904%
CC1CN(C(=O)CCC(=O)NCCCN2CCC(Cc3ccccc3)CC2)c2cc(Cl)ccc2O1 (stereo unspecified) | -88.2% (active)
CN(C)/C=C(/C(=O)c1ccccc1Cl)S(C)(=O)=O | -134% (active)
CCC(C)NC(=O)c1ccc(N2CCC3(CC2)OCCO3)c([N+](=O)[O-])c1 (stereo unspecified) | -3.92%
COCC1CCCCN1C(=O)c1cc(COc2ccc(C)c(C)c2)on1 (stereo unspecified) | -11.8%
CCOc1ccccc1NC(=S)N1CCN(c2cccc(C)c2C)CC1 | -2.86%
CCC(Oc1ccccc1)C(=O)OCC(=O)Nc1c(C)nn(-c2ccccc2)c1C (stereo unspecified) | 0.17%
Cc1nnc(SC(C)C(=O)c2c[nH]c3ccccc23)n1C1CC1 (stereo unspecified) | -2.83%
CC(C)CC(=O)NC(=S)NCc1ccccc1 | -84.2% (active)
Cc1ccc(C(C)C)cc1OCC(=O)Nc1ccccc1N1CCCC1 | -18.3%
Cc1ccc(Nc2nc(N)nc(CN3CCN(Cc4ccccc4)CC3)n2)cc1Cl | -75.8% (active)
Cc1ccc(NC(=O)c2ccn(C(=O)Nc3ccccc3)n2)c(C)c1 | 5.47%
